Laboratory results reported in PubChem BioAssay (EPA / NIEHS).
The source made the active and inactive calls. The calls were made as follows: active = hit-call score of the fitted dose curve at least 0.9, where 1 is the maximum; inactive = score below 0.9.

Experiments:
Details in all cases: mRNA level, 48 h; actives raise or lower the signal
CYP3A5 (gene 1577) = assay: LTEA_HepaRG_CYP3A5: Life Technologies and Expression Analysis (LTEA) Assay for CYP3A5 using HepaRG (AID 2283493)
How it was run: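 Differentiated HepaRG cells in serum-free induction medium were dosed 48 h with test chemicals (8-point half-log series, top 100 uM, 0.5% DMSO, duplicate). CYP3A5 mRNA measured by qRT-PCR, normalized to ACTB, GAPDH, POLR2A; bidirectional fit versus DMSO.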

[1] = read-out: Fatty Acid-Binding Protein 1 (FABP1), FABP1 (gene 2168); assay: LTEA_HepaRG_FABP1: Life Technologies and Expression Analysis (LTEA) Assay for Fatty Acid-Binding Protein 1 (FABP1) using HepaRG (AID 2283494)
How it was run: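 Differentiated human HepaRG cells were exposed in duplicate for 48 h in serum-free induction medium to 8-point half-log concentration series topping at 100 uM in 0.5% DMSO. FABP1 mRNA measured by TaqMan qRT-PCR, normalized to ACTB/GAPDH/POLR2A; bidirectional fit versus DMSO.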

[2] = read-out: Cytochrome P450 4A22 (Homo sapiens) (UniProt Q5TCH4); assay: LTEA_HepaRG_CYP4A22: Life Technologies and Expression Analysis (LTEA) Assay for Cytochrome P450 4A22 (CYP4A22) using HepaRG (AID 2283495)
How it was run: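 qRT-PCR of CYP4A22 mRNA (Fluidigm TaqMan, normalized to three housekeeping genes) after 48 h chemical exposure of HepaRG cells; 8-point half-log series, top 100 uM, 0.5% DMSO vehicle. Bidirectional curve fitting vs DMSO baseline.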

[3] = read-out: Cytochrome P450 7A1 (Homo sapiens) (UniProt P22680); assay: LTEA_HepaRG_CYP7A1: Life Technologies and Expression Analysis (LTEA) Assay for Cytochrome P450 7A1 (CYP7A1) using HepaRG (AID 2283496)
How it was run: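 Gene expression endpoint in human HepaRG liver cells treated for 48 h with test chemicals (up to 100 uM, 0.5% DMSO). Values come from bidirectional concentration-response fitting versus DMSO.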

[4] = read-out: Glutathione S-Transferase (GSTA2), GSTA2 (gene 2939); assay: LTEA_HepaRG_GSTA2: Life Technologies and Expression Analysis (LTEA) Assay for Glutathione S-Transferase (GSTA2) using HepaRG (AID 2283497)
How it was run: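 Human HepaRG cells, plated 48 h, then exposed in serum-free induction medium for 48 h to eight half-log concentrations up to 100 uM in 0.5% DMSO, duplicate. GSTA2 mRNA by qRT-PCR, normalized to ACTB/GAPDH/POLR2A; bidirectional fit versus DMSO.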

[5] = read-out: Glutamate-cysteine ligase catalytic (GCLC), GCLC (gene 2729); assay: LTEA_HepaRG_GCLC: Life Technologies and Expression Analysis (LTEA) Assay for Glutamate-cysteine ligase catalytic (GCLC) using HepaRG (AID 2283498)
How it was run: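 Differentiated human HepaRG cells, plated 48 h then switched to serum-free induction medium, were exposed in duplicate for 48 h to 8 half-log concentrations topping at 100 uM in 0.5% DMSO. GCLC mRNA was quantified by qRT-PCR against ACTB, GAPDH and POLR2A.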

[6] = read-out: growth arrest and DNA damage 45 (GADD45G), GADD45G (gene 10912); assay: LTEA_HepaRG_GADD45G: Life Technologies and Expression Analysis (LTEA) Assay for growth arrest and DNA damage 45 (GADD45G) using HepaRG (AID 2283499)
How it was run: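 Differentiated human HepaRG cells in serum-free induction medium were exposed for 48 h to 8 half-log concentrations up to 100 uM in 0.5% DMSO, in duplicate. GADD45G mRNA was measured by TaqMan qRT-PCR, normalised to ACTB, GAPDH and POLR2A, and fitted bidirectionally against DMSO.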

[7] = read-out: Glutamate-cysteine ligase regulatory (GCLM), GCLM (gene 2730); assay: LTEA_HepaRG_GCLM: Life Technologies and Expression Analysis (LTEA) Assay for Glutamate-cysteine ligase regulatory (GCLM) using HepaRG (AID 2283500)
How it was run: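 Differentiated human HepaRG cells exposed 48 h in serum-free induction medium to 8-point half-log concentrations (top 100 uM, 0.5% DMSO), in duplicate. GCLM mRNA quantified by qRT-PCR, normalized to ACTB, GAPDH, POLR2A; bidirectional fitting versus DMSO.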

[8] = read-out: Glutathione S-transferase M3 (GSTM3), GSTM3 (gene 2947); assay: LTEA_HepaRG_GSTM3: Life Technologies and Expression Analysis (LTEA) Assay for Glutathione S-transferase M3 (GSTM3) using HepaRG (AID 2283501)
How it was run: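 Differentiated HepaRG cells in serum-free induction medium were exposed in duplicate for 48 h to 8 half-log concentrations up to 100 uM in 0.5% DMSO. GSTM3 mRNA was measured by TaqMan qRT-PCR, normalized to ACTB/GAPDH/POLR2A, and fitted bidirectionally versus DMSO.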

[9] = read-out: Heat shock 70 kDa protein 1 (HSPA1A), gene 3303; assay: LTEA_HepaRG_HSPA1A: Life Technologies and Expression Analysis (LTEA) Assay for Heat shock 70 kDa protein 1 (HSPA1A) using HepaRG (AID 2283502)
How it was run: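 Differentiated human HepaRG cells in serum-free induction medium were exposed in duplicate for 48 h to eight concentrations (top 100 uM, half-log steps, 0.5% DMSO). HSPA1A mRNA was quantified by qRT-PCR, normalized to ACTB, GAPDH and POLR2A, and fitted bidirectionally against DMSO.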

[10] = read-out: Hypoxia-inducible factor 1-alpha (Homo sapiens) (UniProt Q16665); assay: LTEA_HepaRG_HIF1A: Life Technologies and Expression Analysis (LTEA) Assay for Hypoxia-inducible factor 1 (HIF1A) Trancription factor using HepaRG (AID 2283503)
How it was run: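 HepaRG, 48 h exposure, 8-pt half-log series from 100 uM, 0.5% DMSO vehicle, duplicates. Readout: HIF1A transcript by qRT-PCR (Fluidigm array), housekeeping-normalised. Bidirectional curve fit vs DMSO baseline.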

[11] = read-out: 3-Hydroxy-3-Methylglutaryl-CoA Synthase 2 (HMGCS2), HMGCS2 (gene 3158); assay: LTEA_HepaRG_HMGCS2: Life Technologies and Expression Analysis (LTEA) Assay for 3-Hydroxy-3-Methylglutaryl-CoA Synthase 2 (HMGCS2) using HepaRG (AID 2283504)
How it was run: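 Differentiated human HepaRG cells were exposed in duplicate for 48 h in serum-free induction medium to eight concentrations (top 100 uM, half-log steps, 0.5% DMSO). HMGCS2 mRNA was quantified by TaqMan qRT-PCR, normalised to ACTB, GAPDH and POLR2A, then fitted bidirectionally against DMSO.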

HGF (gene 3082) = assay: LTEA_HepaRG_HGF: Life Technologies and Expression Analysis (LTEA) Assay for Hepatocyte Growth Facto (HGF) using HepaRG (AID 2283505)
How it was run: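 Differentiated human HepaRG cells in serum-free induction medium were exposed in duplicate for 48 h to eight concentrations (top 100 uM, half-log steps, 0.5% DMSO). HGF mRNA was quantified by qRT-PCR, normalized to ACTB, GAPDH and POLR2A.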

[12] = read-out: Insulin Like Growth Factor 1 (IGF1), IGF1 (gene 3479); assay: LTEA_HepaRG_IGF1: Life Technologies and Expression Analysis (LTEA) Assay for Insulin Like Growth Factor 1 (IGF1) using HepaRG (AID 2283506)
How it was run: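 Differentiated human HepaRG cells were dosed for 48 h in serum-free induction medium with 0.5% DMSO, eight half-log concentrations up to 100 uM, in duplicate. IGF1 mRNA was quantified by qRT-PCR normalized to ACTB, GAPDH, POLR2A; bidirectional fitting versus DMSO.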

[13] = read-out: Intercellular Adhesion Molecule 1 (ICAM1), ICAM1 (gene 3383); assay: LTEA_HepaRG_ICAM1: Life Technologies and Expression Analysis (LTEA) Assay for Intercellular Adhesion Molecule 1 (ICAM1) using HepaRG (AID 2283507)
How it was run: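 Differentiated HepaRG cells in serum-free induction medium were exposed in duplicate for 48 h to eight half-log concentrations up to 100 uM in 0.5% DMSO. Transcript levels were measured by qRT-PCR normalized to ACTB, GAPDH and POLR2A; bidirectional fits relative to DMSO.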

[14] = read-out: Insulin-like growth factor-binding protein 1 (IGFBP1), IGFBP1 (gene 3484); assay: LTEA_HepaRG_IGFBP1: Life Technologies and Expression Analysis (LTEA) Assay for Insulin-like growth factor-binding protein 1 (IGFBP1) using HepaRG (AID 2283508)
How it was run: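 Differentiated human HepaRG cells in serum-free induction medium were exposed in duplicate for 48 h to eight concentrations, top 100 uM with half-log dilutions, in 0.5% DMSO. Transcript levels came from qRT-PCR normalised to ACTB, GAPDH and POLR2A, fitted bidirectionally against DMSO.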

[15] = read-out: Interleukin 6 (IL6), IL6 (gene 3569); assay: LTEA_HepaRG_IL6: Life Technologies and Expression Analysis (LTEA) Assay for Interleukin 6 (IL6) using HepaRG (AID 2283509)
How it was run: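 Differentiated human HepaRG cells, plated 48 h then switched to serum-free induction medium, were exposed in duplicate for 48 h to eight half-log concentrations up to 100 uM in 0.5% DMSO. IL6 mRNA measured by qRT-PCR, normalized to ACTB/GAPDH/POLR2A.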

[16] = read-out: Interleukin 6 Receptor (IL6R), IL6R (gene 3570); assay: LTEA_HepaRG_IL6R: Life Technologies and Expression Analysis (LTEA) Assay for Interleukin 6 Receptor (IL6R) using HepaRG (AID 2283510);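 as to AC50: TaqMan qRT-PCR signal normalized to ACTB GAPDH and POLR2A housekeeping genes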
How it was run: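 Differentiated human HepaRG cells, plated 48 h then switched to serum-free induction medium, were dosed in duplicate for 48 h at eight half-log concentrations up to 100 uM in 0.5% DMSO. IL6R mRNA quantified by qRT-PCR, normalized to ACTB/GAPDH/POLR2A; bidirectional fit versus DMSO.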

[17] = read-out: Potassium channel subfamily K member 1 (KCNK1), KCNK1 (gene 3775); assay: LTEA_HepaRG_KCNK1: Life Technologies and Expression Analysis (LTEA) Assay for Potassium channel subfamily K member 1 (KCNK1) using HepaRG (AID 2283511)
How it was run: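 Differentiated human HepaRG cells in serum-free induction medium were exposed in duplicate for 48 h to 8 half-log concentrations up to 100 uM in 0.5% DMSO. KCNK1 mRNA was measured by TaqMan qRT-PCR, normalized to ACTB, GAPDH and POLR2A, and fitted bidirectionally versus DMSO.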

[18] = read-out: Keratin 19 (KRT19), KRT19 (gene 3880); assay: LTEA_HepaRG_KRT19: Life Technologies and Expression Analysis (LTEA) Assay for Keratin 19 (KRT19) using HepaRG (AID 2283512)
How it was run: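 Differentiated human HepaRG cells, plated 48 h, were exposed in duplicate for 48 h in serum-free induction medium to eight half-log concentrations up to 100 uM in 0.5% DMSO. KRT19 mRNA was quantified by qRT-PCR, normalized to ACTB, GAPDH and POLR2A, and fitted bidirectionally versus DMSO.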

Hypoxia-inducible factor 1-alpha (Homo sapiens), sequence (Q16665 whole entry, looked up): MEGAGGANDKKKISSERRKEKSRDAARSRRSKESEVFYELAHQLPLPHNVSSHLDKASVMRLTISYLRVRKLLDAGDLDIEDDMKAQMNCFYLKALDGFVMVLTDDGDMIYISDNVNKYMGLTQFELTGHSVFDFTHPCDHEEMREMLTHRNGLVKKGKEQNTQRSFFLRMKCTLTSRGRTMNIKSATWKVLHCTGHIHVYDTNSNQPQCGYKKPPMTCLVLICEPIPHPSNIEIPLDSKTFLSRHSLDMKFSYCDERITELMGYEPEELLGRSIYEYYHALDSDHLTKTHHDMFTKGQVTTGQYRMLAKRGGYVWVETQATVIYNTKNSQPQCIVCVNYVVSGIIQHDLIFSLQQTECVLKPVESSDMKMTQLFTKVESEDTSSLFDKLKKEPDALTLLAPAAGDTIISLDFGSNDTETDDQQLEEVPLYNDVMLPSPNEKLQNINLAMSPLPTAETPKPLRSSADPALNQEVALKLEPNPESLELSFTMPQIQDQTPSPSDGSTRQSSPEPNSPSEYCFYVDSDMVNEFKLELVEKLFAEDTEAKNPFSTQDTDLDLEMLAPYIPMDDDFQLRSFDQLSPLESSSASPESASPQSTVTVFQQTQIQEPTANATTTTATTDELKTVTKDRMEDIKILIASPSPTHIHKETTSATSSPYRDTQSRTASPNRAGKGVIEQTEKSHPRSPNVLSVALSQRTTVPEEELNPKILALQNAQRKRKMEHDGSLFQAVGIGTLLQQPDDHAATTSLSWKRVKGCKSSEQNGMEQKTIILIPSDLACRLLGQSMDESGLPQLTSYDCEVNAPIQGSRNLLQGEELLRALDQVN

CC(=O)S[C@@H]1CC2=CC(=O)CC[C@]2(C)[C@H]2CC[C@@]3(C)[C@@H](CC[C@@]34CCC(=O)O4)[C@H]12
AC50 (CYP3A5 (gene 1577)): 50 µM (active) | AC50 [1]: 54.4 µM (active) | AC50 [2]: 50 µM (active) | AC50 [3]: 62.4 µM (active) | AC50 [4]: 69.5 µM (active) | AC50 [5]: 50 µM (active) | AC50 [6]: 32.7 µM (active) | outcome [7]: inactive | outcome [8]: inactive | outcome [9]: inactive | outcome [10]: inactive | AC50 [11]: 65.7 µM (active) | outcome (HGF (gene 3082)): inactive | AC50 [12]: 68.7 µM (active) | outcome [13]: inactive | outcome [14]: inactive | outcome [15]: inactive | AC50 [16]: 63.3 µM (active) | outcome [17]: inactive | outcome [18]: inactive

CCOC(=O)C(C)Oc1ccc(Oc2nc3ccc(Cl)cc3o2)cc1 (stereo not given)
outcome (CYP3A5 (gene 1577)): inactive | outcome [1]: inactive | outcome [2]: inactive | AC50 [3]: 19.9 µM (active) | AC50 [4]: 38.3 µM (active) | outcome [5]: inactive | outcome [6]: inactive | outcome [7]: inactive | outcome [8]: inactive | outcome [9]: inactive | outcome [10]: inactive | outcome [11]: inactive | outcome (HGF (gene 3082)): inactive | AC50 [12]: 20.2 µM (active) | outcome [13]: inactive | outcome [14]: inactive | outcome [15]: inactive | outcome [16]: inactive | outcome [17]: inactive | outcome [18]: inactive

N#CSCSc1nc2ccccc2s1
outcome (CYP3A5 (gene 1577)): inactive | AC50 [1]: 88.5 µM (active) | AC50 [2]: 90.5 µM (active) | outcome [3]: inactive | AC50 [4]: 86 µM (active) | outcome [5]: inactive | outcome [6]: inactive | outcome [7]: inactive | outcome [8]: inactive | outcome [9]: inactive | outcome [10]: inactive | outcome [11]: inactive | outcome (HGF (gene 3082)): inactive | AC50 [12]: 77.2 µM (active) | outcome [13]: inactive | outcome [14]: inactive | outcome [15]: inactive | AC50 [16]: 84 µM (active) | outcome [17]: inactive | outcome [18]: inactive
